According to PubChem BioAssay (EPA / NIEHS):
Several values for one entry are separate records, joined by “and”; a condition that tells them apart may be missing. Identical values can stand only once. Inconclusive results are not listed. Where a structure was tested more than once in an assay, its records may differ in their call. Activity calls are given as the source filed them. The calls were made as follows, unless noted: active = hit-call score of the fitted dose curve at least 0.9, where 1 is the maximum; inconclusive = response in the unintended direction; inactive = score below 0.9.

How the values were obtained:
[1] = ATG_M_32_XSP2: Attagene TRANS-FACTORIAL Multi-Species (XSP2) HepG2 Assay for M19 Transcription Factor (Internal Marker) (AID 2283826)
In short: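 Read-out: fluorescent reporter mRNA fragments resolved by capillary electrophoresis after RT-PCR, gain-of-signal versus DMSO baseline. Cells were human HepG2 carrying transfected multi-reporter units, exposed 24 h. Medium contained 3 nM 6-alpha-fluorotestosterone plus 1.5 nM norgestrel.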

[2] = target: Nuclear receptor subfamily 1 group I member 2 (Mus musculus) (UniProt O54915); assay: ATG_mPXR_XSP2: Attagene TRANS-FACTORIAL Multi-Species (XSP1) HepG2 Assay for mouse Pregnane X Receptor (PXR) (AID 2283831)
Chain of Nuclear receptor subfamily 1 group I member 2 (Mus musculus) (O54915 whole entry, looked up, the tested form may be a part): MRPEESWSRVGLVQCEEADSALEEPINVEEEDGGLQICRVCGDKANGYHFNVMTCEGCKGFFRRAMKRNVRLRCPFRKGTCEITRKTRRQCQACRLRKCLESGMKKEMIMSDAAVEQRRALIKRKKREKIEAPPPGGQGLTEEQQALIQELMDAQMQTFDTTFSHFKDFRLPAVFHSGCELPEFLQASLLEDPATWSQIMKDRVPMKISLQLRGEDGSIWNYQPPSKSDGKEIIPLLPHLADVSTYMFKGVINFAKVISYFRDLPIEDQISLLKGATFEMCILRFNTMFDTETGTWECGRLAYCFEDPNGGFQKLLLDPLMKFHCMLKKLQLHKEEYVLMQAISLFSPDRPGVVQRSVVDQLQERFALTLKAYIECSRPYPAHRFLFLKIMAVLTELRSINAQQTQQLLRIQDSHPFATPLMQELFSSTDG
In short: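 Transient HepG2 transfection, multiplexed GAL4-UAS reporters, NR-GAL4 chimeras. 24 h compound exposure. Readout: reporter mRNA, RT-PCR, fluorescent capillary electrophoresis; positive direction vs DMSO baseline.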

[3] = target: zebrafish Thyroid Hormone Receptor alpha (TRa), thraa (gene 30670) (UniProt Q98867); assay: ATG_zfTRa_XSP2: Attagene TRANS-FACTORIAL Multi-Species (XSP1) HepG2 Assay for zebrafish Thyroid Hormone Receptor alpha (TRa) (AID 2283832);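 also: actives raise zebrafish TRa-Gal4 reporter transcript above DMSO baseline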
Chain of zebrafish Thyroid Hormone Receptor alpha (TRa), thraa (gene 30670) (Q98867 whole entry, looked up, the tested form may be a part): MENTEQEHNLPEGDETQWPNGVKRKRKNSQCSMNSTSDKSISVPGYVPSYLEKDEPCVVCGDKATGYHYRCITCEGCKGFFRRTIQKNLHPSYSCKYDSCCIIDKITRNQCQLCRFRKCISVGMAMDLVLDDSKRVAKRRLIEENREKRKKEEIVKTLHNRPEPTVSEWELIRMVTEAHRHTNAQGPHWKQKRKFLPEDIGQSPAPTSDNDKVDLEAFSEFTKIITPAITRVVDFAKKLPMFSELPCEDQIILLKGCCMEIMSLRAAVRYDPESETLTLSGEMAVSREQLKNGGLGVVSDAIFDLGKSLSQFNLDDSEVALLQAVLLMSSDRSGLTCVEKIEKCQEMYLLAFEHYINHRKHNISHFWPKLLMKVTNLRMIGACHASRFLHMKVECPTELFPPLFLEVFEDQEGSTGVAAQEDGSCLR
In short: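 HepG2, transient MRTU transfection, exogenous NR-Gal4 chimeras; 24 h dosing; mRNA readout via RT-PCR/CE fluorescence; positive direction vs DMSO.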

[4] = system: zebrafish Peroxisome Proliferator-activated Receptor gamma (PPARg), gene 557037; assay: ATG_zfPPARg_XSP2: Attagene TRANS-FACTORIAL Multi-Species (XSP2) HepG2 Assay for zebrafish Peroxisome Proliferator-activated Receptor gamma (PPARg) (AID 2283833);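 also: reporter mRNA from a zebrafish PPARg GAL4 chimera measured by RT-PCR and capillary electrophoresis; actives increase reporter signal over DMSO so AC50 reflects activation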
In short: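 Transfect HepG2 with multiplexed GAL4-UAS reporter constructs; dose chemical 24 h; isolate RNA, reverse-transcribe, PCR-amplify, label and digest reporter products; resolve by capillary electrophoresis. Activity taken as increase over DMSO.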

[5] = system: turtle Thyroid Hormone Receptor, alpha (TRa), gene 101949057; assay: ATG_trTRa_XSP2: Attagene TRANS-FACTORIAL Multi-Species (XSP1) HepG2 Assay for turtle Thyroid Hormone Receptor, alpha (TRa) (AID 2283834);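 also: hits raise reporter mRNA over the DMSO baseline so AC50 marks activators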
In short: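 Readout: reporter mRNA induction, fluorescence after RT-PCR, HpaI digestion and capillary electrophoresis. Transiently transfected HepG2, exogenous NR-Gal4 chimera driving GAL4-UAS reporter, 24 h compound exposure. Activity fitted upward relative to DMSO baseline.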

[6] = ATG_M_61_XSP2: Attagene TRANS-FACTORIAL Multi-Species (XSP2) HepG2 Assay for M61 Transcription Factor (Internal Marker) (AID 2283835; active = hit-call score of the fitted dose curve at least 0.9, where 1 is the maximum; inactive = score below 0.9;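 also: active means a rise in signal above the DMSO baseline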)
In short: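 Internal background marker, read as RT-PCR/capillary-electrophoresis reporter mRNA 24 h post-dose in transiently transfected HepG2 cells. Androgen receptor stimulated with 3 nM 6-alpha-fluorotestosterone plus 1.5 nM norgestrel; gain of signal versus DMSO analysed.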

[7] = target: zebrafish Thyroid Hormone Receptor beta (TRb), thrb (gene 30607) (UniProt Q9PVE4); assay: ATG_zfTRb_XSP2: Attagene TRANS-FACTORIAL Multi-Species (XSP1) HepG2 Assay for zebrafish Thyroid Hormone Receptor beta (TRb) (AID 2283836);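 as to AC50: potency for induction of reporter signal above DMSO so agonist direction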
Chain of zebrafish Thyroid Hormone Receptor beta (TRb), thrb (gene 30607) (Q9PVE4 whole entry, looked up): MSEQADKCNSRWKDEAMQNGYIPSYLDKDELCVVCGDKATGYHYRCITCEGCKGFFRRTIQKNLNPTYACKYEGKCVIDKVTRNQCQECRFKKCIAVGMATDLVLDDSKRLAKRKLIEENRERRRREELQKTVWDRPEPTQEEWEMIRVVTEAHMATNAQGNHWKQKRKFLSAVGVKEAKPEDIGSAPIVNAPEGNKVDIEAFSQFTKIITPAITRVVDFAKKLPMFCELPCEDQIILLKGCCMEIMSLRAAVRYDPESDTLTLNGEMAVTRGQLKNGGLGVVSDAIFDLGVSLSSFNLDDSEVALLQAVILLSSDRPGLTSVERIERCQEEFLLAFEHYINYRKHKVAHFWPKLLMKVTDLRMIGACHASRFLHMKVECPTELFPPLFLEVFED
In short: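 Transfect HepG2 with multiple reporter transcription units, dose chemical, incubate 24 h. Isolate RNA, reverse-transcribe, amplify and fluorescently label reporter sequences, digest with HpaI, then resolve by capillary electrophoresis. Positive direction fitted against DMSO.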

[8] = target: human Thyroid hormone Receptor alpha (TRa), THRA (gene 7067) (UniProt P10827); assay: ATG_hTRa_XSP2: Attagene TRANS-FACTORIAL Multi-Species (XSP2) HepG2 Assay for human Thyroid hormone Receptor alpha (TRa) (AID 2283838)
Chain of human Thyroid hormone Receptor alpha (TRa), THRA (gene 7067) (P10827 whole entry, looked up, the tested form may be a part): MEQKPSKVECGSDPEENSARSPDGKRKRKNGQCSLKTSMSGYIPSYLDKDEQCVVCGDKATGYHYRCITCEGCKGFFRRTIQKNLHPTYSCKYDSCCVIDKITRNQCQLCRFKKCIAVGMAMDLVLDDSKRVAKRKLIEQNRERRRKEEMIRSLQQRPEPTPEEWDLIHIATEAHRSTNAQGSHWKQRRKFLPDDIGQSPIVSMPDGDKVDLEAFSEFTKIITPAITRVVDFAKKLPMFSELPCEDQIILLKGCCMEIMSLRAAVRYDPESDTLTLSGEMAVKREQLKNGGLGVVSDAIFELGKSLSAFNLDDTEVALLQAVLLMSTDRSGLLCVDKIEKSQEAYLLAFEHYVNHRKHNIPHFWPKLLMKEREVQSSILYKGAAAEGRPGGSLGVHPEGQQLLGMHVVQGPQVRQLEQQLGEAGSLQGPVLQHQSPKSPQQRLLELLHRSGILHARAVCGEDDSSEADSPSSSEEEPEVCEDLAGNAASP
In short: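 Reporter transcripts were read by RT-PCR with fluorescent primer extension, HpaI digestion and capillary electrophoresis. These came from HepG2 cells carrying multiplexed TRa-Gal4 TRANS constructs, harvested 24 hours after dosing. The medium also held 6-alpha-fluorotestosterone (3 nM) and norgestrel (1.5 nM), and increases were fitted against DMSO.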

[9] = target: frog Thyroid hormone Receptor alpha (TRa), thra-a (gene 397942) (UniProt P15204); assay: ATG_frTRa_XSP2: Attagene TRANS-FACTORIAL Multi-Species (XSP2) HepG2 Assay for frog Thyroid hormone Receptor alpha (TRa) (AID 2283839);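 as to AC50: AC50 reflects induction of frog TRa-driven reporter mRNA above DMSO baseline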
Chain of frog Thyroid hormone Receptor alpha (TRa), thra-a (gene 397942) (P15204 whole entry, looked up, the tested form may be a part): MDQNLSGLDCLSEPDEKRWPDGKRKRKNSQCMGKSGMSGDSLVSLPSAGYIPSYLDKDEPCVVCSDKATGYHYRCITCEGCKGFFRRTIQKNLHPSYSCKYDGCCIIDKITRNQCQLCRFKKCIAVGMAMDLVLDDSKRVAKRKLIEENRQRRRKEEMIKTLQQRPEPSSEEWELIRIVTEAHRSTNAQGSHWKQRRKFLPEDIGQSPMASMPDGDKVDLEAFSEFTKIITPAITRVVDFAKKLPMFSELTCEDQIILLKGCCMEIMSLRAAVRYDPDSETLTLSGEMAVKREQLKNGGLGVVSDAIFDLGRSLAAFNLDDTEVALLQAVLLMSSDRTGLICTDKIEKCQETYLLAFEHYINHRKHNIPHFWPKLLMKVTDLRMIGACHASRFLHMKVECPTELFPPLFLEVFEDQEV
In short: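 Read-out: fluorescent reporter-transcript fragments resolved by capillary electrophoresis after RT-PCR and HpaI cut. Human HepG2 liver cells carry a transfected frog TRα-Gal4 chimera driving a UAS reporter; 24 h exposure, DMSO baseline, positive-direction fit.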

[10] = target: human Thyroid hormone Receptor beta (TRb), THRB (gene 7068) (UniProt P10828); assay: ATG_hTRb_XSP2: Attagene TRANS-FACTORIAL Multi-Species (XSP2) HepG2 Assay for human Thyroid hormone Receptor beta (TRb) (AID 2283840);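 also: actives raise reporter mRNA so potency reflects agonist-like gain of signal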
Chain of human Thyroid hormone Receptor beta (TRb), THRB (gene 7068) (P10828 whole entry, looked up, the tested form may be a part): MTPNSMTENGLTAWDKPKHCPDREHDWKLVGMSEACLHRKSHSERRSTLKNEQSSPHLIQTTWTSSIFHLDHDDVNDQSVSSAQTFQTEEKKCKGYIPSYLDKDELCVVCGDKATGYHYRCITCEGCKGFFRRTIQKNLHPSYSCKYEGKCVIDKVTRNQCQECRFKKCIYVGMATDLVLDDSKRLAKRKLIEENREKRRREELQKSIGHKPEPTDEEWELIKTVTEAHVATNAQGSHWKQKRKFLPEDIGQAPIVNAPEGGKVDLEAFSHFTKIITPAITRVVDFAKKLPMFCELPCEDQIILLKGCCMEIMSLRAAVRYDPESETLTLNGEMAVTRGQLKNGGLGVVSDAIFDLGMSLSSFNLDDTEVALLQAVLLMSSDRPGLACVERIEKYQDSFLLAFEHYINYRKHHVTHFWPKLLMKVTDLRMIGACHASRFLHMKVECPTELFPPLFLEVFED
In short: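 Read-out: reporter mRNA induction (RT-PCR, 6-FAM labeling, capillary electrophoresis), gain-of-signal relative to DMSO baseline. Transiently transfected HepG2 TRANS multiplex (NR-Gal4 chimeras, GAL4-UAS reporters), 24 h chemical exposure; medium contained 3 nM 6-alpha-fluorotestosterone plus 1.5 nM norgestrel.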

[11] = system: Sodium/Iodide Symporter (NIS), SLC5A5 (gene 6528); assay: CPHEA_Stoker_NIS_Inhibition_RAIU: CPHEA's Radioactive Iodide Uptake (RAIU) Assay for Sodium/Iodide Symporter (NIS) Inhibition, Stoker and Laws Labs (AID 2283841)
In short: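 HEK293T cells stably expressing human NIS (hNIS-HEK293T-EPA) were exposed to test chemicals at 0.001–100uM (0.5% final DMSO) with 125I at a final 329pM in HBSS/10mM HEPES pH 7.4. After 2 hours at room temperature and ice-cold washes, intracellular 125I was counted as CPM and normalized to DMSO wells.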

[12] = CPHEA_Stoker_NIS_Cytotoxicity: Cytotoxicity Assessment for CPHEA's Radioactive Iodide Uptake (RAIU) Assay for Sodium/Iodide Symporter (NIS) Inhibition, Stoker and Laws Labs (AID 2283897);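 as to AC50: active means loss of ATP signal versus DMSO meaning cytotoxicity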
In short: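 hNIS-HEK293T-EPA human kidney cells were exposed for 2 hours at room temperature to test chemicals (0.001–100uM, 0.5% final DMSO) in HEPES-buffered HBSS, pH 7.4. Viability was read as ATP content by luciferase bioluminescence, loss of signal versus DMSO.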

[13] = target: Peroxisome proliferator-activated receptor gamma (Homo sapiens) (UniProt P37231); assay: ATG_hPPARg_XSP2: Attagene TRANS-FACTORIAL Multi-Species (XSP2) HepG2 Assay for human Peroxisome Proliferator-activated Receptor gamma (PPARg) (AID 2283829);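 also: actives raise reporter mRNA above DMSO so AC50 reflects PPARg activation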
Chain of Peroxisome proliferator-activated receptor gamma (Homo sapiens) (P37231 whole entry, looked up, the tested form may be a part): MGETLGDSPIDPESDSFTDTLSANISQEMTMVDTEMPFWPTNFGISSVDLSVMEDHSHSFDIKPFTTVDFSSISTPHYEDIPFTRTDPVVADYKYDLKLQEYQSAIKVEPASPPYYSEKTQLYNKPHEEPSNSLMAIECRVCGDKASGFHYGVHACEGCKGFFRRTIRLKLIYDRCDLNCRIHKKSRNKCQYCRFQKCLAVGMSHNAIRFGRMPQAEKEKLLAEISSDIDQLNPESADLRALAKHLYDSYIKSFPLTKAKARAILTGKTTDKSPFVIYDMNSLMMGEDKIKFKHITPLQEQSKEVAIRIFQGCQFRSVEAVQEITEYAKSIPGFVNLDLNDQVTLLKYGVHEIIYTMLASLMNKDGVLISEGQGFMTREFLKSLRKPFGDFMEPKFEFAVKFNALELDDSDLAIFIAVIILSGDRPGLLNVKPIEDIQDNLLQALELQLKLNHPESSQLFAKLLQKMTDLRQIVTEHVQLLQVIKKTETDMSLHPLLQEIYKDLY
In short: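 Transient MRTU transfection, HepG2; TRANS format (exogenous NR-Gal4 chimeras). 24 h chemical exposure with 3 nM 6-alpha-fluorotestosterone and 1.5 nM norgestrel present. Readout: reporter mRNA via RT-PCR/CE fluorescence, up-direction vs DMSO.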

[14] = ATG_XTT_Cytotoxicity_XSP2: Cytotoxicity Assessment in the Attagene TRANS-FACTORIAL Multi-Species (XSP2) HepG2 Assay (AID 2283837)
In short: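 XTT-based cell number read-out in human HepG2 liver cells carrying transfected reporter units, measured 24 h after chemical dosing. Activity is signal loss versus DMSO baseline.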

[15] = target: Estrogen receptor (Homo sapiens) (UniProt P03372); assay: ATG_hERa_XSP2: Attagene TRANS-FACTORIAL Multi-Species (XSP2) HepG2 Assay for human Estrogen Receptor (ERa) (AID 2283827)
Chain of Estrogen receptor (Homo sapiens) (P03372 whole entry, looked up, the tested form may be a part): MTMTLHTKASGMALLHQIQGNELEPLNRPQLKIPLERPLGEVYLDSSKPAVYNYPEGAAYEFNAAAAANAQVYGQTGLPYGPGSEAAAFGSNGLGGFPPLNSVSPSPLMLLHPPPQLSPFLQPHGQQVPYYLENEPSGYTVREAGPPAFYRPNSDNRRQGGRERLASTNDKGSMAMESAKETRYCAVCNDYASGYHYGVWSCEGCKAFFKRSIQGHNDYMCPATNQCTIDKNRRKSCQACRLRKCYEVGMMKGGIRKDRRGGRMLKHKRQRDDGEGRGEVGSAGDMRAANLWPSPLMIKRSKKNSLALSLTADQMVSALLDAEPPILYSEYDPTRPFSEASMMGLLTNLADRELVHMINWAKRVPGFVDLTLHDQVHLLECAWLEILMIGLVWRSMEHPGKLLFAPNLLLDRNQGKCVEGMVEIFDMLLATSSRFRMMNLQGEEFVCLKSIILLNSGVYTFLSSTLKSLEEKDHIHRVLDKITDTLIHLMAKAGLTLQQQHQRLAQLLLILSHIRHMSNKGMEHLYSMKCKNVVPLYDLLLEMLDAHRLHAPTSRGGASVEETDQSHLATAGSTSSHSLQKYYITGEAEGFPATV
In short: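 Trans-activation of exogenous human ERa-Gal4 chimera read in HepG2 as reporter transcript after 24 h exposure; medium included 3 nM 6-alpha-fluorotestosterone and 1.5 nM norgestrel. Quantified by RT-PCR with capillary electrophoresis, positive-direction fitting against DMSO.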

[16] = CEETOX_H295R_OHPREG_noMTC: CeeTox H295R High-throughput Steroidogenesis Assay for OH-Pregnenolone (OHPREG), maximum tolerated concentration (MTC) filtered results only (AID 2283912; active = hit-call score of the fitted dose curve at least 0.9, where 1 is the maximum; inactive = score below 0.9); conditions: actives raise or lower the signal
In short: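 Medium 17alpha-hydroxypregnenolone quantified by reverse-phase HPLC-MS/MS after 48 h chemical exposure of forskolin-prestimulated (10 uM, 48 h) H295R, 0.1% DMSO final. Fitting bidirectional relative to DMSO; no maximum-tolerated-concentration filtering applied.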

[17] = CEETOX_H295R_OHPROG_noMTC: CeeTox H295R High-throughput Steroidogenesis Assay for OH-Progesterone (OHPROG), maximum tolerated concentration (MTC) filtered results only (AID 2283914; active = hit-call score of the fitted dose curve at least 0.9, where 1 is the maximum; inactive = score below 0.9); conditions: actives raise or lower the signal
In short: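 After 48 h forskolin (10 uM) prestimulation, H295R adrenal cells received test chemical in 0.1% DMSO for 48 h. Medium 17alpha-hydroxyprogesterone was MTBE-extracted and measured by HPLC-MS/MS; gain or loss relative to DMSO, no MTT-based MTC filtering.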

[18] = CEETOX_H295R_ANDR_noMTC: CeeTox H295R High-throughput Steroidogenesis Assay for Androstenedione (ANDR), maximum tolerated concentration (MTC) filtered results only (AID 2283915; active = hit-call score of the fitted dose curve at least 0.9, where 1 is the maximum; inactive = score below 0.9); conditions: actives raise or lower the signal
In short: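 Androstenedione secreted into medium was measured by LC-MS/MS after MTBE extraction. Human adrenal H295R cells received 10 uM forskolin for 48 h before 48 h chemical exposure (0.1% DMSO). Gain or loss fitted against DMSO, including concentrations above the MTT-derived MTC.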

[19] = CEETOX_H295R_PROG_noMTC: CeeTox H295R High-throughput Steroidogenesis Assay for Progesterone (PROG), maximum tolerated concentration (MTC) filtered results only (AID 2283920; active = hit-call score of the fitted dose curve at least 0.9, where 1 is the maximum; inactive = score below 0.9); conditions: actives raise or lower the signal
In short: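 Progesterone secreted into medium was measured by HPLC-MS/MS after MTBE extraction, following 48 h chemical exposure (0.1% DMSO) of forskolin-prestimulated (10 uM, 48 h) H295R adrenal cells. Gain or loss fitted against DMSO; no MTC filtering.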

[20] = CEETOX_H295R_TESTO_noMTC: CeeTox H295R High-throughput Steroidogenesis Assay for Testosterone (TESTO), maximum tolerated concentration (MTC) filtered results only (AID 2283924; active = hit-call score of the fitted dose curve at least 0.9, where 1 is the maximum; inactive = score below 0.9); conditions: actives raise or lower the signal
In short: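 Medium testosterone, measured by HPLC-MS/MS after liquid-liquid extraction, was fitted in both directions relative to DMSO without MTC filtering. Adrenal H295R cells received 48 h chemical exposure (0.1% DMSO final) after 48 h forskolin (10 uM) prestimulation; viability by MTT.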

Measured: AC50

C#CC(C)(C)NC(=O)c1cc(Cl)cc(Cl)c1
inactive: [1] | [3] | [4] | [5] | [6] | [7] | [8] | [10]
active: [2] 26.8 µM | [9] 26.8 µM

CC(C)=CC1C(C(=O)OCN2C(=O)C3=C(CCCC3)C2=O)C1(C)C (stereo unspecified)
active: [11] 32.9 µM | [12] 35.4 µM

CCCCN(CC)c1c([N+](=O)[O-])cc(C(F)(F)F)cc1[N+](=O)[O-]
inactive: [11] | [12]

CCOP(=O)(NC(C)C)Oc1ccc(SC)c(C)c1 (stereo unspecified)
inactive: [1] | [3] | [4] | [5] | [6] | [7] | [14] | [9]
active: [13] 43.6 µM and 36.6 µM | [2] 4.34 µM and 4.75 µM | [4] 100 µM

CCC(=O)Nc1ccc(Cl)c(Cl)c1
inactive: [3] | [4] | [5] | [6] | [7] | [14] | [8] | [9] | [10] | [11] | [12]
active: [13] 27.2 µM | [2] 27.6 µM and 24.3 µM | [8] 165 µM

Nc1c(Cl)cc([N+](=O)[O-])cc1Cl
inactive: [1] | [3] | [4] | [7] | [14] | [11] | [12]
active: [15] 10.9 µM and 17.4 µM | [13] 25.7 µM and 34.9 µM | [2] 10.8 µM and 9.9 µM | [5] 23.6 µM and 29.8 µM | [7] 48.3 µM | [8] 43.6 µM and 22.8 µM | [9] 27.1 µM | [10] 27.6 µM and 82.2 µM

CC(C)N(C(=O)SCC(Cl)=C(Cl)Cl)C(C)C
active: [11] 21.1 µM | [12] 39.8 µM

CCCSP(=O)(OCC)Oc1ccc(Br)cc1Cl (stereo unspecified)
inactive: [11] | [12]

FC(F)C(F)(F)OCC(Cn1cncn1)c1ccc(Cl)cc1Cl (stereo unspecified)
inactive: [11] | [12]

C[Si](Cn1cncn1)(c1ccc(F)cc1)c1ccc(F)cc1
inactive: [11] | [12]

CCCCSP(=O)(SCCCC)SCCCC
inactive: [11] | [12]

O=[N+]([O-])c1cc(C(F)(F)F)c(Cl)c([N+](=O)[O-])c1Nc1ncc(C(F)(F)F)cc1Cl
active: [11] 6.41 µM | [12] 19.6 µM

CCCCOC(=O)c1ccccc1C(=O)O
inactive: [16] | [17] | [18] | [19] | [20]

CCOP(=S)(Oc1cnc(C(C)(C)C)nc1)OC(C)C (stereo unspecified)
inactive: [11] | [12]

CC[C@H](C)[C@H]1O[C@]2(C=C[C@@H]1C)C[C@@H]1C[C@@H](C/C=C(\C)[C@@H](O[C@H]3C[C@H](OC)[C@@H](O[C@H]4C[C@H](OC)[C@@H](NC)[C@H](C)O4)[C@H](C)O3)[C@@H](C)/C=C/C=C3\CO[C@@H]4[C@H](O)C(C)=C[C@@H](C(=O)O1)[C@]34O)O2
active: [11] 13.3 µM | [12] 23 µM

CSC1=N[C@@](C)(c2ccccc2)C(=O)N1Nc1ccccc1
inactive: [11] | [12]

CCOP(=S)(OCC)SCCSCC
inactive: [11] | [12]

CCOP(=S)(OCC)OC(Cl)C(Cl)(Cl)Cl (stereo unspecified)
inactive: [11] | [12]
